Assay results published in PubChem BioAssay AID720700 (The Scripps Research Institute Molecular Screening Center, 2013).
In all, about 370,000 compounds went through this assay and about 3,100 (0.84%) were called active. Cut-off read from the data, not from the text of the source: active = inhibition above about 9.5%; inactive = the rest. This excerpt belongs to a sample that is enriched for actives.

The compounds below were run against 1-phosphatidylinositol 4,5-bisphosphate phosphodiesterase gamma-1 (Homo sapiens) (UniProt P19174) (assay: PLC-gamma1 enzyme inhibitors, primary screen, biochemical, fluorescence, purified enzyme (AID 720700)). Details: purified PLC-gamma1, fluorogenic substrate, at 12.2 µM, hits give high values.
Chain of 1-phosphatidylinositol 4,5-bisphosphate phosphodiesterase gamma-1 (Homo sapiens) (P19174 whole entry, looked up): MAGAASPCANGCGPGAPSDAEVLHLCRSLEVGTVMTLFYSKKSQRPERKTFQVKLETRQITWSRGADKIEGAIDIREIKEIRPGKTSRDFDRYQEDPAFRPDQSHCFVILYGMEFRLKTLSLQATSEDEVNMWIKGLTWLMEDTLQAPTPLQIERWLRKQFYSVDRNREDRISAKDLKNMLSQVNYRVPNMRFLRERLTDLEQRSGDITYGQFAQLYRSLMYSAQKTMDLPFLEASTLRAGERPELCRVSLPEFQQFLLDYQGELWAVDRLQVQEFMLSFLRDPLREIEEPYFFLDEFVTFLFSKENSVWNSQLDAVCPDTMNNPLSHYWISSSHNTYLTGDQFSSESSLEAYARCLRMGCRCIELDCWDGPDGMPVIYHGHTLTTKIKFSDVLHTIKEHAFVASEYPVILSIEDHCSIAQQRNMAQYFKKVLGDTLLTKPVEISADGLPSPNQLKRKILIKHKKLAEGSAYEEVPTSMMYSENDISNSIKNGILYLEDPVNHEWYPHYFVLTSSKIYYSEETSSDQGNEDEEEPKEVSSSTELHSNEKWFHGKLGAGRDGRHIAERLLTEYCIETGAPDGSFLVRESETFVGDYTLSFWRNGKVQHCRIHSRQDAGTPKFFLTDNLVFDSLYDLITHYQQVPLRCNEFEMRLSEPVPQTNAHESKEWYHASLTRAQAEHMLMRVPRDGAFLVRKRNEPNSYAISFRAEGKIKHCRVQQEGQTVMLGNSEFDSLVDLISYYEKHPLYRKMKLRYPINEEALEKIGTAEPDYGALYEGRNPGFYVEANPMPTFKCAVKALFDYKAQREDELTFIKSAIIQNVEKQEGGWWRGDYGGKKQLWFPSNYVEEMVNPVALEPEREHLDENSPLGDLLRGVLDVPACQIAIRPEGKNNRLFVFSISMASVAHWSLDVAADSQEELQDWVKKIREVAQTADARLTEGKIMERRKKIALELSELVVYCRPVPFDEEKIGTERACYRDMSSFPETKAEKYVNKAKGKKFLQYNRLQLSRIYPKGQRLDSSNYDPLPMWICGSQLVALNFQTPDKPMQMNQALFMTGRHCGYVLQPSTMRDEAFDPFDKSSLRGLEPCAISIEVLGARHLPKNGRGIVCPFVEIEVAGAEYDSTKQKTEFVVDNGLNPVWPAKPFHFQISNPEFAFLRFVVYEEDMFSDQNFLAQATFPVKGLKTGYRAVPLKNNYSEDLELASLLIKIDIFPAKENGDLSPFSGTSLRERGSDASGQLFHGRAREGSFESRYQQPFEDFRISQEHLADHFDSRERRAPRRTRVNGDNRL

Compound | inhibition
CCOC(=O)[C@]12CCCCC/C=C\1N(Cc1ccc(OC)cc1)C(=O)[C@H]2CC(=O)NCCCN1CCCC1=O | 1.96% (inactive)
Cc1ccc(C)c(-n2c(SCC(=O)O)nc3sc4c(c3c2=O)CCCC4)c1 | 1.35% (inactive)
Cc1ccc(NC(=S)NNC(=O)CSc2nnc(SCc3ccccc3Cl)s2)cc1 | -4.17% (inactive)
COC(=O)[C@]12C[C@H](CC(=O)NCCc3ccccc3OC)C(=O)N(Cc3ccco3)C1=C[C@H](C(C)C)O[C@@H]2C1CC1 | -0.19% (inactive)
COc1ccccc1CCNC(=O)C1CCN(c2nc(C)cc(C)n2)CC1 | -0.02% (inactive)
O=C(OCC#CCSc1nnc(-c2ccco2)o1)c1ccc(F)cc1 | -0.72% (inactive)
O=C(CSc1nnc(-c2ccccn2)n1-c1ccccc1)Nc1ccc2cn[nH]c2c1 | 3.11% (inactive)
C=CCN1[C@@H](Cc2ccccc2)COc2cccc(N3CCSCC3)c2S1(=O)=O | 1.11% (inactive)
COc1ccc(C(=O)OCC(=O)Nc2ccc3[nH]c(=O)[nH]c3c2)c(OC)c1OC | 4.24% (inactive)
COC(=O)[C@]12C[C@H](CC(=O)NCc3ccccc3)C(=O)N(CCc3ccc(OC)c(OC)c3)C1=C[C@H](C(C)(C)C)O[C@@H]2C | 1.65% (inactive)
CCCC[C@H](C(=O)N(CC)c1ccccc1)[C@@H](O)c1ccc2ccccc2c1 | 2.96% (inactive)
N#Cc1cccc(NC(=O)c2cc(C3CCCCN3C(=O)CCc3ccccc3)on2)c1 (stereo not drawn) | 5.27% (inactive)
CCCC1CCC2(CCCN2CCOC(=O)NCc2ccccc2)CC1 (stereo not drawn) | 2.03% (inactive)
Cc1ccc(S(=O)(=O)Cn2nnnc2CN2CCN(Cc3ccc4c(c3)OCO4)CC2)cc1 | 10.9% (active)
CN(C)S(=O)(=O)c1cccc(NC(=O)COC(=O)c2cc(=O)[nH]c(=O)[nH]2)c1 | 5.81% (inactive)
O=C(NCCCc1ccccc1)[C@H](Cc1ccccc1)NC1(C(=O)NCCc2c[nH]c3ccccc23)CCC1 | -0.08% (inactive)
CN1[C@H](Cc2ccccc2)COc2cccc(N3CCSCC3)c2S1(=O)=O | -5.49% (inactive)
O=C(NCc1cccs1)C1CCCN(S(=O)(=O)c2ccc([N+](=O)[O-])cc2)C1 (stereo not drawn) | 3.77% (inactive)
C=C(C)C1CC23C(=O)C4(C(=O)c5ccccc5)C[C@@]5(C)CCC(CC2C1(C)C)(C4=O)C35OC (stereo partly drawn) | -0.5% (inactive)
COCCNC(=O)c1ccc(Cn2c(SCC(=O)NCC3CCCO3)nc3ccc(Br)cc3c2=O)cc1 (stereo not drawn) | 0.38% (inactive)
C/C(CC(C)C)=N\Oc1nc(C)cc(C)n1 | 9.91% (active)
COC(=O)c1ccccc1NC(=O)CSc1n[nH]c(-c2ccncc2)n1 | 1.06% (inactive)

Compound | inhibition
Cc1ccc(-n2c(SCC(=O)Nc3cccc4ccccc34)nnc2-c2ccccn2)cc1 | -0.11% (inactive)
COc1cccc(CSc2nnc(-c3cccnc3)n2Cc2ccccc2)c1 | -0.88% (inactive)
CCC(C)[C@@H](C(=O)OC)N(CCc1cn(Cc2ccccc2)nn1)S(=O)(=O)c1ccccc1Br (stereo partly drawn) | 2.53% (inactive)
COc1ccc(NC(=O)c2ccc(OC)cc2)cc1 | 11% (active)
CC[C@]12c3[nH]c4ccc(Cl)cc4c3CCN1C(=O)[C@@H](CC(=O)NCCN1CCOCC1)C[C@@H]2C(=O)N1CCN(C(=O)C2CC2)CC1 | 0.47% (inactive)
Cc1ccc(N2CC(C(=O)NCCS(=O)(=O)N3CCN(c4ccccc4)CC3)CC2=O)cc1 (stereo not drawn) | 10.4% (active)
O=S(=O)(NCCCN1CCOCC1)c1ccc(F)c(Cl)c1 | -0.87% (inactive)
COC(=O)[C@]12C[C@H](CC(=O)N3CCOCC3)C(=O)N(Cc3ccc(Cl)cc3Cl)C1=C[C@H](COCc1ccccc1)O[C@@H]2C | 1.02% (inactive)
COc1ccc(NC(=O)CC2C(=O)NC3CCCCC3N2C(=O)c2ccc(F)cc2)cc1 (stereo not drawn) | 0.91% (inactive)
O=C(NC(C(=O)NCCN1CCOCC1)C12CC3CC(CC(C3)C1)C2)C1CCCCC1 (stereo not drawn) | -1.07% (inactive)
C[C@@H]1COc2cccc(N3CCCC3)c2S(=O)(=O)N1C | -3.06% (inactive)
COP(=O)(O)CNC(=O)OCc1ccccc1 | 2.2% (inactive)
O=C(NC1CCCCN(Cc2ccc(Cl)cc2)C1=O)c1ccc(Br)cc1 (stereo not drawn) | 3.44% (inactive)
c1coc(CCNc2ncnc3ccc(-c4ccc5c(c4)OCO5)cc23)c1 | -114% (inactive)
CCOC(=O)[C@]12CCCC=C1N(Cc1ccc(OC)cc1)C(=O)[C@@H]2CC(=O)N1CCOCC1 | 0.69% (inactive)
CCCC[C@H]1C2CC(OC(=O)NCc3ccccc3)C(C2)[C@H]2CCCCN21 (stereo partly drawn) | -1.64% (inactive)
CN(CC(=O)NC1CCCCC1)S(=O)(=O)c1ccc(Br)s1 | 10.4% (active)
CSc1ccccc1NC(=O)c1cc(Cl)sc1Cl | 3.13% (inactive)
CCN(C(=O)[C@@H](C1CC1)[C@@H](O)c1ccc2ccccc2c1)c1ccccc1 | 1.27% (inactive)
CCCCCCCCNS(=O)(=O)/C=C/c1cc(C)ccc1CNC(=O)OC(C)(C)C | -1.88% (inactive)
CCCCn1c(SCC(=O)N2CCC(C(=O)OCC)CC2)nc2cc(S(N)(=O)=O)ccc21 | 0.98% (inactive)
COc1ccccc1CNC(=O)CCCN1C(=O)NC2(CCCC2)C1=O | 1.01% (inactive)

Compound | inhibition
CC(C)(C)c1ccc(C(=O)Nc2cc(Cl)c(Br)cc2C(=O)O)cc1 | 11% (active)
COc1ccc(CNC(=O)COC(=O)CCS(=O)(=O)c2ccc(C)cc2)cc1OC | 0.41% (inactive)
CC(C)(C)OC(=O)NCc1cc(F)ccc1/C=C/S(=O)(=O)NCCc1ccccc1 | 2.46% (inactive)
CCCc1ccc(OCC(O)CN2CCN(C(=O)OCC)CC2)cc1 (stereo not drawn) | 8.68% (inactive)
Cc1ccc(C(=O)Nc2ccc(C)c(S(=O)(=O)N(C)C)c2)s1 | 12.1% (active)
COc1ccc(NC(=O)c2ccccc2CC[N+](=O)[O-])cc1 | 0.81% (inactive)
CN(C)c1ccc(/C=C2\NC(=S)N(Cc3ccccc3)C2=O)cc1 | -48.2% (inactive)
Cc1ccccc1C(=O)Nc1ccccc1Sc1ccccc1 | 10.7% (active)
CCOC(=O)C1CCN(C(=O)c2ccccc2N(C)S(=O)(=O)c2ccccc2)CC1 | 12.6% (active)
CCc1c(C)n([O-])c2c([n+]1=O)CCCCC2 | 11% (active)
COC(=O)[C@]12C[C@H](CC(=O)NCC34CC5CC(CC(C5)C3)C4)C(=O)N(Cc3ccc(Cl)cc3Cl)C1=C[C@H](COCc1ccccc1)O[C@@H]2C | -0.03% (inactive)
CC(=O)c1c(C)[nH]c(C(=O)OCC(=O)Nc2cc(S(=O)(=O)N3CCCCC3)ccc2C)c1C | 11.4% (active)
COC(=O)NNC1=CC(=O)CC(C)(C)C1 | -1.76% (inactive)
Cc1cc(NC(=O)CN2C(=O)NC(CC(C)C)C2=O)no1 (stereo not drawn) | 10.2% (active)
O=C(CN1CCN(C2CCCCC2)CC1)Nc1ccccc1N1CCCCC1 | 10.2% (active)
CN[C@H]1C[C@H]2c3cc(N4CCOCC4)ccc3CCN2C[C@H]1[C@H](C)O | -7.18% (inactive)
COc1ccccc1CCNC(=O)CN1C(=O)NC2(CCCC2)C1=O | 10.4% (active)
Cc1ccc(-n2c(SCC(=O)Nc3cccc4ccccc34)nnc2-c2ccco2)cc1 | 0.45% (inactive)
CC(C)(C)NC(=O)C(c1cccnc1)N(C(=O)c1cnco1)c1ccc(C(C)(C)C)cc1 (stereo not drawn) | 0.93% (inactive)
CC1(C)Cc2cccc(OCC(=O)Nc3nccs3)c2O1 | 0.31% (inactive)
C#CCN([C@H](C(=O)OC)C(C)CC)S(=O)(=O)c1ccccc1Br (stereo partly drawn) | -0.23% (inactive)
COCCN(C(=O)CCC(=O)Nc1nccs1)C(C(=O)NCCC(C)C)c1ccc(F)cc1 (stereo not drawn) | 3.17% (inactive)

Compound | inhibition
CCOC(=O)[C@]12CCCC=C1N(Cc1ccc(OC)cc1)C(=O)[C@@H]2CC(=O)NCc1cccs1 | 0.39% (inactive)
COc1ccc(N2CC(C(=O)N[C@@H](C)C(=O)N3CCCCC3)CC2=O)cc1 (stereo partly drawn) | -2.8% (inactive)
N[C@@H](Cc1ccccc1)C(=O)N1CCC[C@@H]1C(=O)N1CCC2CCN(S(=O)(=O)c3ccccc3)CC21 (stereo partly drawn) | 1.45% (inactive)
Cc1ccc(S(=O)(=O)NC(=O)COc2ccccc2C)cc1 | -1.05% (inactive)
CSc1nccc(NC(=O)c2ccc(C(C)(C)C)cc2)n1 | 7.02% (inactive)
CC1=NCCN1S(=O)(=O)c1cccc([N+](=O)[O-])c1 | -1.13% (inactive)
COC(=O)[C@@]12CCCCC=C1N(CCc1ccc(Cl)cc1)C(=O)[C@H]2CC(=O)NCc1ccc(OC)c(OC)c1 | 2.08% (inactive)
O=C(CSc1nnc(-c2cccc(Cl)c2)n1Cc1ccco1)Nc1ccc(OCc2ccccc2)cc1 | 2.27% (inactive)
COc1cc(NC(=O)COC(=O)c2ccc([N+](=O)[O-])s2)cc(OC)c1OC | 16.4% (active)
CCOC(=O)[C@]12CCCC=C1N(CCCOC)C(=O)[C@@H]2CC(=O)N1CCOCC1 | 10.2% (active)
Cc1ccccc1CN1CCCCC(NC(=O)c2cccc(C#N)c2)C1=O (stereo not drawn) | -2.09% (inactive)
C=CS(=O)(=O)N(Cc1nnn(Cc2ccccc2)c1Br)[C@H](C(=O)OC)C(C)C | 2.5% (inactive)
C=CCOc1ccccc1/C=N/NC(=O)Cc1ccccc1 | 13.9% (active)
CC(=O)Nc1ccc(OC[C@@H](O)CN2CCC(C(O)(c3ccccc3)c3ccccc3)CC2)cc1 | -0.12% (inactive)
Cc1cc(C)cc(N(CC(=O)NCCSCc2ccco2)S(C)(=O)=O)c1 | 2.48% (inactive)
CCOC(=O)[C@]12CCCC3=C1N(CCC3)C(=O)[C@@H](CC(=O)N1CCSCC1)C2 | 4.63% (inactive)
Cc1ccccc1CN1CCCCC(NC(=O)Nc2ccccc2F)C1=O (stereo not drawn) | 4.92% (inactive)
CC(C)N1CCCCC(NC(=O)C(C)(C)C)C1=O (stereo not drawn) | -0.44% (inactive)
Cc1cc(C)c(NC(=O)CN2CCOCCOCCOCCOCC2)c(C)c1 | 14% (active)
CCOc1cccc(-c2nnc3sc(COc4ccc(OC)cc4)nn23)c1 | 10.2% (active)
COC(=O)c1ccc(CSc2nnc(N)s2)o1 | -0.29% (inactive)
O=C(NCc1cccs1)C1CCN(S(=O)(=O)c2ccccc2[N+](=O)[O-])CC1 | 3.22% (inactive)
